Experimental data: ChEMBL document CHEMBL3988442, “University of Dundee, Small-Polar-MMV Screening Library” (2021)
Among all 69,000 compounds or so, about 1,000 (1.4%) showed an effect of 50% or more. The sample as a whole holds a higher share of strong results than the screen did.

System: Leishmania donovani
Assay: Leishmania intramacrophage assay
Assay type: functional, organism-based
Design: scale not given: in the data most compounds retested in dose-response had high values

Cc1cnc(N2CC[C@@H]3OC(COCC(=O)N(C)C)CC[C@@H]32)nc1.O=C(O)C(F)(F)F (some centres not stated)
Percent Effect (30.3 µM, […]): 4.675%

Cc1nc(CN2CCCC2c2[nH]ncc2C(=O)N(C)C)cs1 (configuration not stated)
Percent Effect (30.3 µM, […]): 17.56%

Cc1csc2c(N3CCC(NCCCC4CCOC4)CC3)ncnc12 (configuration not stated)
Percent Effect (30.3 µM, […]): 10.77%

Cc1noc(CN(C)C(=O)c2n[nH]c(N)c2-c2ccccc2)n1
Percent Effect (30.3 µM, […]): -0.6486%

Cc1cc2nc(C(C)C)cc(N3CCC(Oc4ncccn4)CC3)n2n1
Percent Effect (30.3 µM, […]): 83.06%

CC(=O)N1CCC(c2cncc(N3CCC(O)C3)n2)CC1 (configuration not stated)
Percent Effect (30.3 µM, […]): 8.685%

Cn1cc(CN2CCC(F)(F)C3(CCN(c4cccnc4)C3)C2)cn1.O=C(O)C(F)(F)F.O=C(O)C(F)(F)F (configuration not stated)
Percent Effect (30.3 µM, […]): 0.6501%

O=C(Cn1ccc2cc(Br)ccc21)NC[C@@H]1CCCN2CCCC[C@H]12
Percent Effect (30.3 µM, […]): 50.79%

O=S(=O)(c1ccccc1)N1CCC2(CCCN2Cc2ccccc2Cl)C1 (configuration not stated)
Percent Effect (30.3 µM, […]): 52.23%

Cc1noc(C)c1CN(C)C(=O)CCn1c(=O)n(C)c2ccccc21
Percent Effect (30.3 µM, […]): 50.75%

COc1cccc(CN2CCCC3(CCN(C(=O)c4ccco4)C3)C2)c1 (configuration not stated)
Percent Effect (30 µM, 30.03 µM): 53.43%

Cc1noc([C@H]2C[C@@H]3CCN(C(=O)C4CCOCC4)C[C@H]3O2)n1
Percent Effect (30 µM, 30.03 µM): -8.466%

CSCCC(=O)NCc1cc2n(n1)CCCN(C1CCCCC1)C2
Percent Effect (30.3 µM, […]): -17.68%

CCc1nc(N)sc1C(=O)N1CCCC(CCc2ccccc2C)C1 (configuration not stated)
Percent Effect (30 µM, 30.03 µM): 59.23%

CN1[C@H]2CC[C@@H]1CN(C(=O)c1ccc(-c3ccccc3)[nH]1)CC2
Percent Effect (30.3 µM, […]): 78.84%

CCn1c(N)nc2cc(C(=O)NCCc3ccccc3F)cnc21
Percent Effect (30.3 µM, […]): -34.47%

CC(=O)N[C@H]1CCN(c2nc(C)nc3c2c(C)nn3C)C1
Percent Effect (30.3 µM, […]): 15.16%

CSCCC1c2nc[nH]c2CCN1Cc1cc(Cl)ccc1O (configuration not stated)
Percent Effect (30 µM, 30.03 µM): 8.861%

CN(Cc1cccc(OC(F)(F)F)c1)Cc1cnn(C)c1
Percent Effect (30.3 µM, […]): 10.05%

Cc1nc(CN2CCO[C@H]3CN(C(=O)c4cccn4C)C[C@H]32)cs1
Percent Effect (30.3 µM, […]): 20.02%

Cc1cnn(CCNCC(O)c2ccc(F)c(F)c2)c1 (configuration not stated)
Percent Effect (30.3 µM, […]): -10.99%

CN(C)CCOCC1CN(Cc2ccsc2)Cc2ccnn2C1.O=C(O)C(F)(F)F.O=C(O)C(F)(F)F.O=C(O)C(F)(F)F (configuration not stated)
Percent Effect (30 µM, 30.03 µM): 9.716%

CCOc1cc(C(=O)N2CCN(CC)CC2)cc2occc12
Percent Effect (30.3 µM, […]): -20.1%

CNC(=O)c1ccnc(N2CCCC(COc3cccc(C)c3)C2)c1 (configuration not stated)
Percent Effect (30.3 µM, […]): 30.74%

O=C1C(NCc2nnc3n2CCCC3)CCN1CC(F)(F)F (configuration not stated)
Percent Effect (30 µM, 30.03 µM): -13.74%

COc1ccc(CN2C[C@@H](CN(C)C)[C@@H](CO)C2)cc1OC
Percent Effect (30.3 µM, […]): 51.5%

CC(NC(=O)c1ccnn1C)c1ccc(OCC2CC2)c(F)c1 (configuration not stated)
Percent Effect (30.3 µM, […]): 27.82%

COCc1noc(CNc2nc(C3CCCC3)nc3c2CCNCC3)n1
Percent Effect (30.3 µM, […]): 8.376%

CNS(=O)(=O)c1ccc(CNC(=O)N(CC(C)C)C(C)C)cc1
Percent Effect (30.3 µM, […]): -6.25%

O=C(c1ccoc1)N1CCCCC1c1nc[nH]n1 (configuration not stated)
Percent Effect (30.3 µM, […]): 24.92%

COc1cc(CN[C@@H]2COC[C@H]2Cc2cc(C)no2)cc(OC)c1.O=C(O)CC(O)(CC(=O)O)C(=O)O
Percent Effect (30.3 µM, […]): 4.158%

CCCc1noc(C2CC(=O)N(C(C)(C)C)C2)n1 (configuration not stated)
Percent Effect (30.3 µM, […]): 13.52%

COCC(=O)N1CC(c2ccnc(Nc3cc(C(F)(F)F)ccn3)n2)C1
Percent Effect (30.3 µM, […]): 23.24%

COc1ccc(-c2cc(CNc3ncnc4c3CCNCC4)no2)cc1
Percent Effect (30.3 µM, […]): 66.16%

COc1ccccc1C1(CNc2snc(Cl)c2C#N)CCOCC1
Percent Effect (30.3 µM, […]): -16.98%

O=C(O)C(F)(F)F.O=C(c1ccccc1)N1CCCC2(CCN2Cc2cccc(F)c2)C1 (configuration not stated)
Percent Effect (30.3 µM, […]): 54.88%

COC(=O)N1CCCC(C(=O)Nc2nc(C)c(SC)s2)C1 (configuration not stated)
Percent Effect (30.3 µM, […]): 9.664%

CCc1c(-c2ccccc2)nc2c(c(C)c(C)n2CCN(C)C)c1N
Percent Effect (30.3 µM, […]): 100.7%

O=C(CO)N1CCC(c2ccnc(Nc3cc(C(F)(F)F)ccn3)n2)C1 (configuration not stated)
Percent Effect (30.3 µM, […]): 30.85%

Nc1nccnc1C(=O)N(Cc1ccccc1O)CC1CCCO1 (configuration not stated)
Percent Effect (30.3 µM, […]): -0.1848%

COc1cccc(CCC(=O)N2CCC[C@@H](N)[C@@H]2c2ccccc2F)c1.Cl
Percent Effect (30.3 µM, […]): 36.93%

COc1cccc(C(O)CN2CCN(C(=O)CCC(C)C)CC2)c1 (configuration not stated)
Percent Effect (30.3 µM, […]): -26.89%

Cc1ccc(C(=O)N2CCC3(CCN(Cc4ccccn4)C3=O)C2)cn1 (configuration not stated)
Percent Effect (30.3 µM, […]): 50.83%

Cc1csc2c(N3CCC(NCCc4ccnn4C)CC3)ncnc12
Percent Effect (30.3 µM, […]): 17.37%

CC1CCN(C(=O)C(C)N2CCc3[nH]nc(C(F)(F)F)c3C2)CC1 (configuration not stated)
Percent Effect (30.3 µM, […]): 13.32%

COc1ccccc1NCC(=O)NCc1scnc1C
Percent Effect (30.3 µM, […]): 29.29%

CCc1nc(N)sc1C(=O)N1CCCC(COc2cccc(C)c2)C1 (configuration not stated)
Percent Effect (30.3 µM, […]): -12.25%

Cc1nc2c(c(NCC(O)C(F)(F)F)n1)CCNCC2 (configuration not stated)
Percent Effect (30.3 µM, […]): -15.94%

c1nc(CCNc2nc(C3CC3)nc3c2CCNCC3)c[nH]1
Percent Effect (30.3 µM, […]): 9.64%

CN1CCN([C@@H]2CN(C(=O)CCOc3ccccc3)C[C@H]2O)CC1
Percent Effect (30.3 µM, […]): 23.88%

O=C(CCc1ccsc1)NC1CCN(c2cccc(F)c2)CC1
Percent Effect (30.3 µM, […]): -29.46%

COc1ccc2c(ccn2CCC(=O)O)c1
Percent Effect (30 µM, 30.03 µM): 9.834%
